# Only some compounds are listed: those with a hit (about 12% of all), similar ones and a draw of the others.
# NS1 inh = blocks influenza NS1 protein function; Potency, µM (highest dose often 46.1 µM), for inactives: top-dose activity, positive = more growth; 270,000 tested, 0.4% active; AID 2326; also: potency is read from the fitted curve at half-maximal effect; actives are rising curves; nearly all actives have a fitted effect of over 50% in size
#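 S. cerevisiae expressing influenza A NS1, grown in glucose, washed, then diluted 1:100 into pH 6.0 -URA galactose medium with 23 nl compound. Growth recovery read as OD600; NS1-free strain serves as control.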
# Shiga toxin inh = inhibitors of Shiga toxin in Vero cells | 290,000 tested, 9.2% active | inhibition, % at 38.7 µM | Vero cells, Shiga toxin protein synthesis inhibition reporter; in the data active = inhibition mostly above about 28%, no sharp cut-off; inactive = mostly below about 43%; also: 0% is about no effect
# SARS PLP yeast = SARS-CoV PLP inhibition in yeast | 330,000 tested, 0.19% active | S. cerevisiae expressing SARS-CoV PLpro, growth rescue | AID 485353 | Potency, µM (series often up to 32.9 µM), for inactives: at the top dose activity, positive = growth rescue, usual class: activators; also: potency is read from the fitted curve at half-maximal effect; 0% is about no effect; nearly all actives have a fitted effect of over 55% in size
# CHX counter = affects cycloheximide protein synthesis inhibition readout, counter-screen | max response, % | AID 2314 | 300,000 tested, 12% active | cell reporter, cycloheximide protein synthesis inhibition counterscreen; in the data active = max response mostly above about 13%, no sharp cut-off; inactive = mostly below about 14%; also: read at 38.3 µM for the half of the compounds with a filed dose; 0% is about no effect
# Numbers without * were called inactive; u = inconclusive; x = no result shown; [ ] = another dose, or the depositor's remark. Unless noted, calls follow the shape of the full dose curve.
SMILES,NS1 inh,Shiga toxin inh,SARS PLP yeast,CHX counter
O=C(Nc1ccc(C(F)(F)F)cc1)C1=NN(C2CCS(=O)(=O)C2)C(=O)CC1 (stereo not given),x,x,3.4%[6.58 µM],x
Cc1ccc(NC(=O)C2Cc3ccccc3CN2C(=O)c2ccco2)cc1S(=O)(=O)N(C)C (stereo not given),-5.5%,79.3*,-3.4%,30.7*
O=C(NCc1ccccc1)c1ccc(NC(=O)c2ccccc2F)cc1,0.4%,-8.6,-4.3%,-4.9
CCS(=O)(=O)NCC(c1ccco1)N1CCN(c2ccccc2F)CC1 (stereo not given),2.7%,-9.4,-16.2%,-3.4
CCCNC(=O)OCCC12CC3CC(CC(C3)C1)C2,-14.0%,25.1*,-0.6%,59.4*
O=C(CN1CCN(C(=O)c2ccc(-c3nc4ccccc4s3)o2)CC1)Nc1ccc(F)cc1,x,x,-2.5%,x
Cc1nnc(N2C(=O)C(=O)/C(=C(/O)c3ccc4c(c3)CC(C)O4)C2c2ccccc2F)s1 (stereo not given),23.9%,17.5,-6.0%,13.9*
COc1ccccc1OC(=O)c1ccc(S(=O)(=O)N(C)C)cc1,-58.3%,-6.5,-10.3%,-1.4
Cc1ccc(C(=O)N2CCc3ccccc32)cc1,-11.7%,89.7*,-2.0%,30.9*
Cc1ccc(CNC(=O)C2CCC(=O)N(CCc3ccccc3)C2)s1 (stereo not given),-9.0%,34.3,-3.6%,54.4*
CCSc1ncc(/C=N/Nc2ccc([N+](=O)[O-])cc2)n1C,6.4%,54.6*,-2.8%,25.2*
Cc1nc2ccccc2c(=O)n1NCc1cccs1,-18.4%,10.2,-5.9%,9.6
CN(C)c1ccc(NC(=O)CSc2nc(N)c(C(=O)Nc3ccc(N(C)C)cc3)s2)cc1,-28.1%,65.2,-0.5%,30.7*
Cc1cc(C(=O)N/N=C/c2cn[nH]c2-c2ccccc2)cs1,19.0%,14.7,-11.5%,8.8
Cc1nn(-c2ccc(F)cc2)c(Cl)c1/C=N/NC(=O)c1cccs1,8.7%,58.8*,-9.8%,30.0*
Cc1c(NC(=O)NC2CCCCC2)cccc1[N+](=O)[O-],-3.1%,-13.4,0.0%,5.8
CN1c2ccsc2/C(=N/Nc2ccc(F)cc2)CS1(=O)=O,x,53.6,-3.9%,26.7*
Cc1cc(NC(=O)c2ccco2)ccc1-n1cnnn1,-2.7%,112.6*,0.8%,45.5*
CCCCn1c(N)c(N(CC(C)C)C(=O)C2CC(=O)N(Cc3ccccc3)C2)c(=O)[nH]c1=O (stereo not given),x,x,1.5%,x
COC(=O)c1sccc1OCc1cccc(OC)c1,-2.8%,37.8,0.7%,20.3
Cc1occc1-c1nnc(SCC(=O)Nc2ccccn2)o1,x,38.0*,6.2%,17.1*
CCCCNCC#CCOc1cc(C)ccc1C(C)C,-1.3%,-16.0,-1.0%,-8.1
O=C(CSc1ccccc1C(=O)O)c1ccccc1,2.0%,20.9,29.3%,7.0
CCN1CCN(c2cc(C)c3cc(NC(=O)c4cc(OC)cc(OC)c4)ccc3n2)CC1,-3.2%,63.6*,0.6%,18.5*
Cc1nn(CC(=O)NCCc2ccc(Cl)cc2Cl)c(C)c1[N+](=O)[O-],-4.9%,-5.3,14.6%,1.4
SMILES,NS1 inh,Shiga toxin inh,SARS PLP yeast,CHX counter
COc1ccc(NC(=O)c2ccccc2NC(=O)c2ccccc2C(=O)O)c(OC)c1,-14.0%,53.2*,1.3%,11.3*
O=C(NC(=O)N1CCN(c2ccc(F)cc2)CC1)c1ccccc1,1.0%,32.4,22.7%,19.7*
O=C(O)c1nc2ccccc2nc1C(=O)O,-3.8%,80.9*,0.9%,46.0*
O=C(Cc1ccccn1)c1ccc(Cl)cc1,x,x,0.2%,x
Oc1c(Cl)cc(Cl)cc1C=Nc1cc(C(F)(F)F)ccc1N1CCc2ccccc2C1,-79.2%,81.3*,-9.1%,51.7*
Cc1ccc(S(=O)(=O)Nc2ccc(-c3cn4ccc(C)cc4n3)cc2)cc1,20.1%,19.5,-0.5%,7.9
COc1ccccc1CN=C1NC(=O)C(CC(=O)Nc2ccc(C(C)=O)cc2)S1 (stereo not given),1.3%,8.5,-0.4%,2.7
COCC1CCN(C(=O)c2cc(COc3ccccc3SC)on2)C1 (stereo not given),4.5%,-8.6,1.7%,-3.7
O=Cc1ccc(Sc2ncccn2)o1,x,-5.3,4.3%,7.9
O=C(NCCSc1ccccc1)c1cncc(Br)c1,-7.4%,11.3,-17.8%,33.0*
Nc1cc(Cl)ccc1C(=O)OCC(=O)N1CCCC1,-23.2%,35.0,3.5%,17.3*
c1ccc(-c2cnc(-c3cccnc3)o2)cc1,-62.3%,59.0,6.2%,49.4*
CC(=O)Nc1ccc(N/C=C2/CCCC2=O)cc1,-4.7%,48.8*,0.0%,10.5*
CNc1ncnc2c1ncn2[C@@H]1O[C@H](CO)[C@H](O)[C@H]1O,-6.9%,x,x,x
Cc1ccc(C(=O)C[n+]2ccccc2)cc1,3.4%,35.9*,-1.2%,24.6*
O=C(NC1CC1)C1CCN(c2ncccn2)CC1,3.7%,-14.2,1.3%,-9.8
CC1CCCN(S(=O)(=O)c2ccc(NC(=O)CN3C(=O)NC(C)(c4ccccc4)C3=O)cc2)C1 (stereo not given),x,x,-0.5%,x
Cc1cccc(-c2noc(CNC(=O)c3ccco3)n2)c1,14.3%,29.4,-2.4%,2.0
O=C(NCC1CCOCC1)c1cc(COc2ccc(F)cc2F)on1,-4.7%,22.1,3.1%,10.4
COc1ccccc1Nc1nnc(SCC(=O)c2c(N)n(C3CC3)c(=O)[nH]c2=O)s1,x,x,-14.2%,x
N#Cc1cc2cc3c(cc2nc1SCC(=O)N1CCOCC1)OCO3,-6.3%,83.1*,2.5%,28.3*
COc1cc(/C=C(/NC(=O)c2ccccc2)C(=O)Nc2ccc(O)cc2)c([N+](=O)[O-])cc1OC,4.6%,-3.6,-7.3%,-0.2
N/C(Cc1cccs1)=N\OC(=O)COc1ccccc1Cl,-0.4%,119.3*,-25.9%,59.7*
Cc1ccc(/C(=N/Nc2nc3ccccc3s2)C2=C(O)c3ccccc3C2=O)cc1,x,43.7*,14.8%,18.7
O=C(Nc1cc(Cl)cc(Cl)c1)c1coc(=O)c(Br)c1,0.3%,38.7*,-0.4%,24.1*
SMILES,NS1 inh,Shiga toxin inh,SARS PLP yeast,CHX counter
N#CCC(=O)N/N=C/c1cc([N+](=O)[O-])ccc1N1CCCC1,x,46.7*,0.1%,33.1
Cc1cccc(-c2cc(C(=O)Nc3ccncc3)c3ccccc3n2)c1,12.2%,-1.5,-8.1%,8.4*
CCc1ccc(N(C(=O)Cn2nnc(-c3ccccc3)n2)C(C(=O)NC2CCCCC2)c2ccccn2)cc1 (stereo not given),-0.2%,45.3,9.6%,7.4
CN(C)c1ccc(/C=N/NC(=O)CNC(=O)/C=C/c2ccccc2)cc1,1.6%,29.7*,-5.0%,29.7*
O=C(N/N=C1\CC2CC=CC12)c1ccccc1Cl (stereo not given),x,85.5*,2.8%,21.1*
CCc1sc(C(=O)N2CCc3ccccc32)cc1C,x,102.3*,-20.2%,66.1*
CCN1CCN(C(=O)C(C)Sc2nc3nc(C)cc(C)n3n2)CC1 (stereo not given),x,x,0.2%,x
O=C(CSc1nnc(-c2ccccc2Cl)o1)Nc1ccccn1,-2.8%,73.2*,-0.1%,48.1*
COc1ccc2oc(=O)c(C(=O)N3CCN(C(=O)c4ccccc4)CC3)cc2c1,3.7%,-10.4,-0.2%,-2.6
CCN(C(=O)/C=C/c1ccc(OC)cc1)C1CCS(=O)(=O)C1 (stereo not given),x,x,2.0%,x
Cn1cc([N+](=O)[O-])c(C(=O)Nc2ccc3nc(-c4ccccc4)[nH]c3c2)n1,15.3%,46.7*,-9.1%,41.7*
